Experimental data taken from PubChem BioAssay (EPA / NIEHS).
Inconclusive results are not listed. The source made the active and inactive calls. How the source made its calls, unless noted: active means hit-call score of the fitted dose curve at least 0.9, where 1 is the maximum; inactive means score below 0.9.

Tests used:
[1] = read-out: Monokine induced gamma interferon (MIG), CXCL9 (gene 4283); test: BSK_3C_MIG: BioMAP Diversity Plus: 3C Assay for Monokine induced gamma interferon (MIG) Biomarker Activity (AID 2283021); conditions: primary human endothelial cells (HUVEC); actives raise or lower the signal;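 on AC50: MIG protein level measured by immunoassay in the treated endothelial cultures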
Method in brief: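 Read-out is ELISA detection of MIG on human umbilical vein endothelial cells, taken 24 h after dosing. Gain or loss of signal was scored relative to DMSO controls using bidirectional curve fitting.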

[2] = target: human Vitamin D Receptor (VDR), VDR (gene 7421) (UniProt P11473); test: ATG_VDR_TRANS: Attagene TRANS-FACTORIAL HepG2 Assay for human Vitamin D Receptor (VDR) (AID 2283022; active means hit-call score of the fitted dose curve at least 0.9, where 1 is the maximum)
Method in brief: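 Fluorescence of labelled reporter cDNA fragments, resolved by capillary electrophoresis, gives mRNA induction after 24 h treatment of HepG2 cells carrying transfected Gal4-fusion reporter units. Activity is fitted in the positive direction with DMSO as baseline.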

[3] = BSK_3C_SRB: Viability Assessment in the BioMAP Diversity Plus: 3C Assay (AID 2283023); conditions: primary human endothelial cells (HUVEC);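 further: fitted both ways against DMSO so a hit may be signal rise or drop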
Method in brief: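 Cells were dosed with chemical, cultured 24 h, fixed with 10% TCA, stained with 0.1% SRB and read at 560 nm. Human umbilical vein endothelium was used; DMSO served as negative control and baseline.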

[4] = read-out: Matrix Metallopeptidase 1 (MMP1), MMP1 (gene 4312); test: BSK_BE3C_MMP1: BioMAP Diversity Plus: BE3C Assay for Matrix Metallopeptidase 1 (MMP1) Biomarker Activity (AID 2283024); conditions: primary human bronchial epithelial cells; actives raise or lower the signal
Method in brief: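 Human bronchial epithelial cells (BE3C system) exposed to compound for 24 h; MMP1 then quantified by ELISA. Activity was fitted in both directions relative to DMSO.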

[5] = read-out: Pselectin, SELP (gene 6403); test: BSK_4H_Pselectin: BioMAP Diversity Plus: 4H Assay for Pselectin Biomarker Activity (AID 2283026); conditions: primary human endothelial cells (HUVEC); actives raise or lower the signal
Method in brief: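 ELISA read-out of P-selectin on human umbilical vein endothelium after 24 h of dosing. Values derive from bidirectional fitting relative to DMSO. Parallel SRB protein staining flagged overt cytotoxicity.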

[6] = BSK_4H_SRB: Viability Assessment in the BioMAP Diversity Plus: 4H Assay (AID 2283027); conditions: primary human endothelial cells (HUVEC);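 further: cells exposed to compound for 24 h before staining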;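 on AC50: curves fitted both ways versus DMSO so AC50 may be loss or gain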
Method in brief: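 Absorbance at 560 nm of SRB-stained total protein served as the viability read-out in confluent primary human umbilical vein endothelium 24 h after chemical treatment. Curves were fitted bidirectionally against DMSO as negative control.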

[7] = BSK_BE3C_SRB: Viability Assessment in the BioMAP Diversity Plus: BE3C Assay (AID 2283028); conditions: primary human bronchial epithelial cells
Method in brief: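 Overt cytotoxicity was assessed as total protein in confluent human primary bronchial epithelial cultures 24 h after chemical addition, using 0.1% sulforhodamine B staining read at 560 nm.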

[8] = read-out: Thrombomodulin, THBD (gene 7056); test: BSK_3C_Thrombomodulin: BioMAP Diversity Plus: 3C Assay for Thrombomodulin Biomarker Activity (AID 2283029); conditions: primary human endothelial cells (HUVEC); actives raise or lower the signal
Method in brief: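 Read-out is ELISA of thrombomodulin on human umbilical vein endothelium 24 h after chemical dosing. Gain or loss of signal is scored relative to DMSO. Overt cytotoxicity is checked in parallel cultures by sulforhodamine B staining.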

[9] = read-out: Urokinase-type plasminogen activator receptor (uPAR), PLAUR (gene 5329); test: BSK_4H_uPAR: BioMAP Diversity Plus: 4H Assay for Urokinase-type plasminogen activator receptor (uPAR) Biomarker Activity (AID 2283030); conditions: primary human endothelial cells (HUVEC); actives raise or lower the signal
Method in brief: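 Chemicals are dosed onto human vascular endothelial primary cells (umbilical vein). After 24 h, uPAR is read by ELISA. Gain or loss of signal is fitted relative to DMSO.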

[10] = read-out: Vascular endothelial growth factor receptor 2 (Homo sapiens) (UniProt P35968); test: BSK_4H_VEGFRII: BioMAP Diversity Plus: 4H Assay for Vascular endothelial growth factor receptor 2 (VEGFR2) Biomarker Activity (AID 2283031); conditions: primary human endothelial cells (HUVEC); actives raise or lower the signal;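 on AC50: cell-surface VEGFR2 protein level quantified by ELISA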
Method in brief: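 VEGFRII levels on human vascular endothelial primary cells were determined by ELISA at 24 hours post-dosing, with gain- or loss-of-signal fitted against DMSO controls.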

[11] = read-out: Human Leukocyte Antigen - DR isotype (HLADR), HLA-DRA (gene 3122); test: BSK_BE3C_HLADR: BioMAP Diversity Plus: BE3C Assay for Human Leukocyte Antigen - DR isotype (HLADR) Biomarker Activity (AID 2283032); conditions: primary human bronchial epithelial cells; actives raise or lower the signal
Method in brief: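 ELISA read-out of HLA-DR on human lung bronchial epithelial primary cells, measured 24 h post-dosing. Both increases and decreases were scored relative to DMSO vehicle.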

[12] = read-out: Interferon-gamma inducible Protein 10 (IP10), CXCL10 (gene 3627); test: BSK_BE3C_IP10: BioMAP Diversity Plus: BE3C Assay for Interferon-gamma inducible Protein 10 (IP10) Biomarker Activity (AID 2283034); conditions: primary human bronchial epithelial cells; actives raise or lower the signal
Method in brief: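 Chemical is dosed onto human lung bronchial epithelial primary cells, cultures are incubated 24 h, and IP-10 is then quantified by ELISA. Gain or loss of signal is fitted in both directions relative to DMSO.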

[13] = read-out: Monokine induced gamma interferon (MIG), CXCL9 (gene 4283); test: BSK_BE3C_MIG: BioMAP Diversity Plus: BE3C Assay for Monokine induced gamma interferon (MIG) Biomarker Activity (AID 2283035); conditions: primary human bronchial epithelial cells; actives raise or lower the signal;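 further: MIG protein measured by ELISA in BE3C cultures after 24 h of dosing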
Method in brief: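 MIG level was determined by ELISA after 24 h chemical treatment of primary human bronchial epithelial cells. Values were fitted bidirectionally with DMSO as the negative control and activity baseline.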

[14] = read-out: Transforming growth factor beta 1 (TGFb1), TGFB1 (gene 7040); test: BSK_BE3C_TGFb1: BioMAP Diversity Plus: BE3C Assay for Transforming growth factor beta 1 (TGFb1) Biomarker Activity (AID 2283036;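 further: TGF-b1 protein level measured by ELISA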); conditions: primary human bronchial epithelial cells; actives raise or lower the signal
Method in brief: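 Primary human lung bronchial epithelial cells; compound exposure 24 h; TGF-b1 by ELISA; bidirectional fit, DMSO baseline. Parallel SRB total-protein staining for cytotoxicity.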

[15] = read-out: Plasminogen activator inhibitor-1 (PAI1), SERPINE1 (gene 5054); test: BSK_BE3C_PAI1: BioMAP Diversity Plus: BE3C Assay for Plasminogen activator inhibitor-1 (PAI1) Biomarker Activity (AID 2283037); conditions: primary human bronchial epithelial cells; actives raise or lower the signal
Method in brief: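 Primary human lung bronchial epithelial cells; chemical dosing; 24 h; PAI-1 measured by ELISA; bidirectional fit referenced to DMSO as negative control.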

[16] = read-out: urokinase plasminogen activator (uPA), PLAU (gene 5328); test: BSK_BE3C_uPA: BioMAP Diversity Plus: BE3C Assay for urokinase plasminogen activator (uPA) Biomarker Activity (AID 2283038); conditions: primary human bronchial epithelial cells; actives raise or lower the signal
Method in brief: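 Measured by ELISA: uPA from human primary bronchial epithelial cells 24 h after chemical treatment. Values derive from bidirectional curve fitting with DMSO serving as negative control. Total protein by SRB staining in parallel wells flagged overt cytotoxicity.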

[17] = read-out: Urokinase-type plasminogen activator receptor (uPAR), PLAUR (gene 5329); test: BSK_BE3C_uPAR: BioMAP Diversity Plus: BE3C Assay for Urokinase-type plasminogen activator receptor (uPAR) Biomarker Activity (AID 2283039); conditions: primary human bronchial epithelial cells; actives raise or lower the signal;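 further: uPAR protein level measured by ELISA on the cells; cells exposed to compound for one day before measurement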
Method in brief: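 Human bronchial epithelial primary cells; chemical exposure 24 h; uPAR by ELISA; bidirectional fit vs DMSO control.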

[18] = read-out: Vascular cell adhesion molecule 1 (VCAM1), VCAM1 (gene 7412); test: BSK_4H_VCAM1: BioMAP Diversity Plus: 4H Assay for Vascular cell adhesion molecule 1 (VCAM1) Biomarker Activity (AID 2283033); conditions: primary human endothelial cells (HUVEC); actives raise or lower the signal
Method in brief: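 ELISA read-out of VCAM-1 on human umbilical vein endothelium 24 hours after chemical dosing; gain or loss of signal was fitted relative to DMSO, with sulforhodamine B staining of parallel cultures flagging overt cytotoxicity.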

[19] = BSK_3C_Vis: BioMAP Diversity Plus: 3C Assay for Morphology Visualization (AID 2283025); conditions: primary human endothelial cells (HUVEC);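 further: fitted both ways so gain or loss versus DMSO counts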
Method in brief: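 Chemicals were added to primary human umbilical vein endothelium, cells were incubated 24 h, and morphology was then visualized by light microscopy. Gain or loss of signal was fitted bidirectionally relative to DMSO.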

Measured: AC50

Chain of human Vitamin D Receptor (VDR), VDR (gene 7421) (P11473 whole entry, looked up, the tested form may be a part): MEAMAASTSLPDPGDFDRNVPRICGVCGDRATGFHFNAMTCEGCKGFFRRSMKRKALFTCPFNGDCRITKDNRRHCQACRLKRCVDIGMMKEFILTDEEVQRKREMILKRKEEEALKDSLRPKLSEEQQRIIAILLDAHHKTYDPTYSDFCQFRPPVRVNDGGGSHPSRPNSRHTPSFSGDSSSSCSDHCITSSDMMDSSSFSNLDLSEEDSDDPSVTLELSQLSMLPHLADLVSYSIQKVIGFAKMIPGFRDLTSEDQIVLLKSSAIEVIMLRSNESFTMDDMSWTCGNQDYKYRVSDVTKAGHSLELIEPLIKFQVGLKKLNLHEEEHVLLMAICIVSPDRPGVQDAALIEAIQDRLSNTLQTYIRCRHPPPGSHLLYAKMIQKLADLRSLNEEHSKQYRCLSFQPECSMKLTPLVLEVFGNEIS

Cc1nccn1-c1ccc(Sc2cccc(C3(C(N)=O)CCOCC3)c2)cc1
active: [2] 38 µM | [3] 9.18 µM | [4] 8.1 µM | [8] 8.22 µM | [11] 12.8 µM | [12] 20 µM | [16] 14.3 µM
not listed: [17] | [18] | [19]
inactive: all other assays above

Cc1ncc([C@@H](CCCCCCc2ccc3c(n2)NCCC3)CC(=O)O)cn1
active: [9] 3.97 µM
not listed: [18] | [19]
inactive: all other assays above

CCc1ccc(O)c(C(C)(C)C)c1
active: [1] 36 µM | [3] 31.2 µM | [5] 32 µM | [6] 32.8 µM | [9] 36.7 µM
not listed: [2] | [17] | [18] | [19]
inactive: all other assays above

CC(C)CCCCCCOC(=O)C1CCCCC1C(=O)OCCCCCCC(C)C (stereo not drawn)
not listed: [12] | [19]
inactive: all other assays above

CCc1cccc(CC)c1N
not listed: [2] | [17] | [19]
inactive: all other assays above

CCCCCCCCCCCCCCO
active: [1] 30.7 µM | [3] 31.3 µM | [5] 33.1 µM | [6] 34 µM | [9] 32.6 µM | [10] 32.6 µM | [18] 34.2 µM
not listed: [12] | [17] | [19]
inactive: all other assays above

O=c1[nH]cnc2c1ncn2[C@H]1CC[C@@H](CO)O1
not listed: [2] | [18] | [19]
inactive: all other assays above

CCCCCCCCCC
not listed: [12] | [17] | [18] | [19]
inactive: all other assays above

O=C(O)CO
inactive: [2]

O=C(O)c1cccc(C(=O)O)c1
not listed: [2] | [12] | [18]
inactive: all other assays above

C[Si](C)(C)C(F)(F)C(F)(F)C(F)(F)F
not listed: [12] | [14] | [17] | [18] | [19]
inactive: all other assays above

NNC(=O)c1ccncc1
not listed: [12] | [18] | [19]
inactive: all other assays above

CCCCC(CC)C(=O)OCCOCCOCCOC(=O)C(CC)CCCC (stereo not drawn)
not listed: [2] | [12] | [17] | [18]
inactive: all other assays above

O=C(O)c1ccc2c(c1)nc(C(=O)NC1CCN(C3CC3)CC1)n2Cc1cc(-c2ccc(Cl)s2)on1
active: [5] 0.952 µM | [9] 0.0541 µM
not listed: [2]
inactive: all other assays above

Cn1c(=O)c2[nH]cnc2n(C)c1=O
not listed: [2] | [17] | [18] | [19]
inactive: all other assays above

CC(C)C(=O)Nc1ccc([N+](=O)[O-])c(C(F)(F)F)c1
not listed: [2] | [12] | [18]
inactive: all other assays above

O=C(O)[C@H](O)[C@@H](O)C(=O)O
not listed: [2] | [12]
inactive: all other assays above

FC(F)(F)COC(OCC(F)(F)F)OCC(F)(F)F
not listed: [12] | [14] | [17] | [18] | [19]
inactive: all other assays above

NC(N)=O
not listed: [2] | [12]
inactive: all other assays above

FC(F)(F)C(F)(F)C(F)(F)C(F)(F)C(F)(F)C(F)(F)I
not listed: [14] | [19]
inactive: all other assays above

c1ccc2ncccc2c1
not listed: [2] | [12] | [18] | [19]
inactive: all other assays above

CC[C@H](C)C(=O)O[C@H]1C[C@H](O)C=C2C=C[C@H](C)[C@H](CC[C@@H](O)C[C@@H](O)CC(=O)O)[C@H]21
not listed: [12] | [17] | [19]
inactive: all other assays above

CCCCCCCC1CCC(=O)O1 (stereo not drawn)
not listed: [2] | [17] | [19]
inactive: all other assays above

OC[C@H]1O[C@@](CO)(O[C@H]2O[C@H](CO)[C@@H](O)[C@H](O)[C@H]2O)[C@@H](O)[C@@H]1O
not listed: [2] | [19]
inactive: all other assays above
